# About 410 targets per protein were measured; listed, in parts, are those with the strongest signals and a random draw of the rest.
# B1: Dectin-1 CTLD (Mus musculus), Q6QLQ4 (protein)
# chain: MKYHSHIENLDEDGYTQLDFSTQDIHKRPRGSEKGSRAPSSPWRPIAVGLGILCFVVVVVAAVLGALAFWRHNSGRNPEEKDNFLSRNKENHKPTESSLDEKVAPSKASQTTGGFSQSCLPNWIMHGKSCYLFSFSGNSWYGSKRHCSQLGAHLLKIDNSKEFEFIESQTSSHRINAFWIGLSRNQSEGPWFWEDGSAFFPNSFQVRNTVPQESLLHNCVWIHGSEVYNQICNTSSYSICEKEL
# Assays:
# Assay in all cases: glycan array binding signal (z-score within array); higher = stronger binding
# Conditions in all cases: glycan notation: IUPAC condensed, linker removed
# Fuc(a1-2)Gal(b1-4)GlcNAc = biological target: Fuc(a1-2)Gal(b1-4)GlcNAc
# In short: (§1)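 The binding signal is a Z-score computed within each array. Data were drawn from 3228 arrays in the Consortium for Functional Glycomics database, restricted to those with a known protein sequence. Scores were averaged over arrays of the same protein sequence at different concentrations or buffers, and over linkers, and negative values can be taken as non-binding.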
# Fuc(a1-4)GlcNAc = biological target: Fuc(a1-4)GlcNAc
# In short: as §1
# Gal(b1-2)Gal = biological target: Gal(b1-2)Gal
# In short: as §1
# Gal(b1-3)Gal = biological target: Gal(b1-3)Gal
# In short: as §1
# [1] = biological target: Gal(b1-3)GalNAc(b1-4)[Neu5Ac(a2-3)]Gal(b1-4)Glc
# In short: as §1
# [2] = biological target: Gal(b1-3)[Neu5Ac(a2-6)]GlcNAc
# In short: as §1
# [3] = biological target: Gal3S(b1-3)[Fuc(a1-4)]GlcNAc
# In short: as §1
# Gal4S6S(b1-4)GlcNAc = biological target: Gal4S6S(b1-4)GlcNAc
# In short: as §1
# GlcA(b1-3)Gal = biological target: GlcA(b1-3)Gal
# In short: as §1
# [4] = biological target: GlcNAc(b1-3)Gal(b1-4)GlcNAc(b1-3)Gal(b1-4)GlcNAc
# In short: as §1
# [5] = biological target: GlcNAc(b1-4)[GlcNAc(b1-6)]GalNAc
# In short: as §1
# Kdn(a2-3)Gal(b1-3)GlcNAc = biological target: Kdn(a2-3)Gal(b1-3)GlcNAc
# In short: as §1
# [6] = biological target: Man(a1-2)Man(a1-2)Man(a1-3)[Man(a1-2)Man(a1-6)[Man(a1-3)]Man(a1-6)]Man(b1-4)GlcNAc(b1-4)GlcNAc
# In short: as §1
# [7] = biological target: Man(a1-2)Man(a1-3)[Man(a1-2)Man(a1-6)]Man
# In short: as §1
# Man(b1-4)GlcNAc = biological target: Man(b1-4)GlcNAc
# In short: as §1
# [8] = biological target: Neu5Ac(a2-3)Gal(b1-3)GlcNAc
# In short: as §1
# [9] = biological target: Neu5Ac(a2-3)Gal(b1-3)[Neu5Ac(a2-6)]GalNAc
# In short: as §1
# [10] = biological target: Neu5Ac(a2-3)Gal(b1-4)[Fuc(a1-3)]GlcNAc(b1-3)Gal(b1-4)GlcNAc
# In short: as §1
# [11] = biological target: Neu5Ac(a2-3)Gal(b1-4)[Fuc(a1-3)]GlcNAc(b1-3)Gal(b1-4)[Fuc(a1-3)]GlcNAc(b1-3)Gal(b1-4)[Fuc(a1-3)]GlcNAc
# In short: as §1
# [12] = biological target: Neu5Ac(a2-3)[Neu5Ac(a2-6)]GalNAc
# In short: as §1
# Neu5Ac(a2-6)GalNAc = biological target: Neu5Ac(a2-6)GalNAc
# In short: as §1
# [13] = biological target: Neu5Ac(a2-8)Neu5Ac(a2-8)Neu5Ac
# In short: as §1
binder,measurement,setting,value
B1,glycan array binding signal (z-score),Fuc(a1-2)Gal(b1-4)GlcNAc,-0.083
same,glycan array binding signal (z-score),Fuc(a1-4)GlcNAc,-0.141
same,glycan array binding signal (z-score),Gal(b1-2)Gal,-0.384
same,glycan array binding signal (z-score),Gal(b1-3)Gal,-0.471
same,glycan array binding signal (z-score),[1],-0.16
same,glycan array binding signal (z-score),[2],-0.392
same,glycan array binding signal (z-score),[3],-0.474
same,glycan array binding signal (z-score),Gal4S6S(b1-4)GlcNAc,-0.021
same,glycan array binding signal (z-score),GlcA(b1-3)Gal,4.11
same,glycan array binding signal (z-score),[4],-0.18
same,glycan array binding signal (z-score),[5],9.99
same,glycan array binding signal (z-score),Kdn(a2-3)Gal(b1-3)GlcNAc,-0.044
same,glycan array binding signal (z-score),[6],0.004
same,glycan array binding signal (z-score),[7],-0.241
same,glycan array binding signal (z-score),Man(b1-4)GlcNAc,-0.259
same,glycan array binding signal (z-score),[8],-0.294
same,glycan array binding signal (z-score),[9],-0.324
same,glycan array binding signal (z-score),[10],-0.03
same,glycan array binding signal (z-score),[11],7.53
same,glycan array binding signal (z-score),[12],-0.211
same,glycan array binding signal (z-score),Neu5Ac(a2-6)GalNAc,0.06
same,glycan array binding signal (z-score),[13],5.28
